In PubChem BioAssay (NCI):
This is part of a sample that, as a whole, favours compounds with a hit. Of some 83,000 tested, about 20% had one in any assay.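 Assay: single dose, 48 h. Readout: percent growth (0 = no net growth; negative = cell death). Active: <10.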 Unmarked numbers belong to inactive results. Active and inactive are the calls of the source.

Key:
Experiment in all cases: NCI-60 one-dose screen, 48 h (100 = growth as untreated, 0 = no growth, -100 = all killed)
NCI-H23 lung = conditions: 10 µM unless noted
NCI-H226 lung = conditions: 10 µM unless noted
NCI-H322M lung = conditions: 10 µM unless noted
HOP-62 NSCLC = conditions: 10 µM unless noted
NCI-H460 lung = conditions: 10 µM unless noted
HOP-92 NSCLC = conditions: 10 µM unless noted
NCI-H522 lung = conditions: 10 µM unless noted
A549/ATCC NSCLC = conditions: 10 µM unless noted
786-0 renal = conditions: 10 µM unless noted
COLO 205 colon = conditions: 10 µM unless noted
DU-145 prostate = conditions: 10 µM unless noted
K-562 leukemia = conditions: 10 µM unless noted
MALME-3M melanoma = conditions: 10 µM unless noted
MDA-MB-231 breast = conditions: 10 µM unless noted
RXF 393 renal = conditions: 10 µM unless noted
SF-268 CNS = conditions: 10 µM unless noted
SF-295 CNS = conditions: 10 µM unless noted
SF-539 CNS = conditions: 10 µM unless noted
UACC-257 melanoma = conditions: 10 µM
M14 melanoma = conditions: 10 µM unless noted

Compound	growth (NCI-H23 lung)	growth (NCI-H226 lung)	growth (NCI-H322M lung)	growth (HOP-62 NSCLC)	growth (NCI-H460 lung)	growth (HOP-92 NSCLC)	growth (NCI-H522 lung)	growth (A549/ATCC NSCLC)	growth (786-0 renal)	growth (COLO 205 colon)	growth (DU-145 prostate)	growth (K-562 leukemia)	growth (MALME-3M melanoma)	growth (MDA-MB-231 breast)	growth (RXF 393 renal)	growth (SF-268 CNS)	growth (SF-295 CNS)	growth (SF-539 CNS)	growth (UACC-257 melanoma)	growth (M14 melanoma)
C=C(C)[C@@H]1CC[C@]2(C(=O)ON)CC[C@]3(C)[C@H](CC[C@@H]4[C@@]5(C)C/C(=C/c6ccc(Br)cc6)C(=O)C(C)(C)[C@@H]5CC[C@]43C)[C@@H]12	78.4%	72.6%	85.1%	85.9%	71%	73.6%	66.8%	54.8%	84.8%	88%	79.2%	46.3%	83.2%	80.6%	78.4%	81.1%	74.9%	75.9%	81.1%	76%
Cc1nn(-c2ccc(Cl)cc2)c(C)c1N=Nc1ccc2oc(=O)ccc2c1	82.4%	92.9%	104%	91.7%	64.9%	76.8%	81.7%	77.6%	78.8%	105%	74.5%	73.5%	89.5%	77.5%	79.4%	85.1%	90%	62.1%	94.6%	104%
N#C/C(=C\c1ccc(Cl)cc1Cl)C(N)=O	104%	109%	100%	101%	106%	122%	93.9%	109%	101%	117%	114%	80.3%	105%	100%	102%	101%	107%	104%	109%	99.4%
CC(=O)Nc1cccc(-n2cnc3cc(-c4ccc(O)cc4)ccc32)c1	47.8%	37.9%	56.6%	38.4%	15.9%	49.5%	-29.8% (active)	50.4%	45.6%	66.3%	27.9%	8.67% (active)	73.7%	61.1%	-6.91% (active)	46.2%	17.1%	-5.03% (active)	79.6%	53.2%
COc1ccc(Cn2cc3c(c2-c2cc(OC)c(OC)c(OC)c2)CCCc2cnoc2-3)cc1N	47.1%	66.9%	46.3%	51.1%	11.5%	65.3%	12.5%	43%	38.1%	12.7%	17.2%	20.3%	54.9%	35.2%	-5.39% (active)	58%	0% (active)	1.95% (active)	90.3%	0.685% (active)
CCOC(=O)/C=c1\sc2n(c1=O)C1C(NN=2)N(CC)C(=O)N1CC (stereo not given)	79.6%	81.2%	78.9%	71.6%	37.8%	75.3%	33.3%	62.1%	63%	51.3%	75.3%	24.1%	49.1%	66.8%	70.2%	81.1%	46%	54.4%	71.5%	44.7%
COc1ccc(Cn2cc3c(c2-c2ccccc2)CCCc2cnoc2-3)cc1	77.6%	79%	76%	63.8%	26.9%	72%	34.9%	56.6%	73.3%	40.9%	78.9%	28.5%	41.9%	60.8%	76.4%	73.1%	30%	52.6%	76%	40.5%
O=S(=O)(NC1CC2CCC1C2)c1ccc2c(c1)C(=NO)c1cc(S(=O)(=O)NC3CC4CCC3C4)ccc1-2 (stereo not given)	-84.2% (active)	75.2%	58.3%	-70.5% (active)	23.5%	-4.1% (active)	32.4%	75%	31.3%	85.5%	4.92% (active)	11.9%	-78.9% (active)	-21.9% (active)	-9.66% (active)	8.95% (active)	62.9%	-35% (active)	105%	24.9%
